Among the data in PubChem BioAssay (NCI) are growth values, retold here.

The panel holds about 83,000 compounds, 20% with a hit somewhere; the sample as a whole holds those more often.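 Treatment: one concentration, 48 hours, 96-well format. Scoring: percent growth, with anything below 10 considered active.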 Active and inactive are the calls of the source.

The test system of this test is HL-60(TB) leukemia. Description: NCI-60 one-dose screen, 48 h (100 = growth as untreated, 0 = no growth, -100 = all killed). As to conditions: 10 µM unless noted.
Turning to `CC1(C)OCC2OC3(C(=O)O)OC(C)(C)OC3C2O1` (stereo not given), the growth is 98.2% (inactive).
Turning to `CC(O)CCC(C)[N+](=O)[O-]` (stereo not given), the growth was 96.9% (inactive).
Under `Cn1cc(/C=C2/C(=O)Nc3ccccc32)c2ccccc21` stands 85.8% (inactive); under `O=c1[nH]c(N2CCOCC2)nc2scc(-c3ccccc3)c12`, 103% (inactive); under `NC(=O)NC(=O)/C=C/C(=O)OCCCl`, 91.6% (inactive).
With `Nc1c(C(=O)Nc2ccccc2)sc2nc3c(cc12)CN(C(=O)OCc1ccccc1)CC3` the figure was 17.1% (inactive).
As for `COc1ccc(C(=O)C(CN(C)C)c2ccccc2)cc1` (stereo not given), the growth is 3.71% (active).
For `O=C(CSc1ccc(Cl)cc1)Nc1ccc(-c2nc3ccccc3s2)c(Cl)c1`, the growth is 63.4% (inactive).
With `CCCCC(=O)Nc1c(C(=O)Nc2ccccc2)sc2nc3c(cc12)C(OC(=O)CCCC)CCC3` (stereo not given) the figure was 99.3% (inactive).
As for `CC(C)NCC(O)COc1ccc(CC(N)=O)cc1` (stereo not given), the growth was 101% (inactive).
With `S=C1SCN(Cc2cccs2)CN1Cc1cccs1`, the growth is 91% (inactive).
Consider `C/C=C(\C)C(=O)NC1=CC[C@@]2(C)C(=CCC3C2CC[C@@]2(C)C3CC[C@@H]2C(C)N(C)C)C1=O` (stereo not given in full), for which the growth is 8.53% (active).
Regarding `NC(=O)c1cc(Cl)ccc1NC(=O)COc1ccccc1`, the growth is -0.779% (active).
Under `COc1ccc(OC)c(-c2c(C#N)c(-c3ccco3)nc3c2c(-c2ccccc2)nn3-c2ccccc2)c1` stands 105% (inactive); under `CCOC(=O)c1nnn(-c2ccccc2)c1C1=CN(C)CCC1`, 84.4% (inactive); under `N#Cc1nc(-c2ccccc2)oc1S(=O)(=O)NCC(c1ccc(Cl)cc1)N1CCCCC1` (stereo not given), 8.18% (active).
Under `CC[C@@H](C(=O)[C@@H](C)[C@@H](O)[C@H](C)[C@@H]1O[C@@H]([C@@H](CC)C(=O)ONC(=O)c2ccccc2O)CC[C@@H]1C)C1O[C@]2(C=CC(=O)[C@]3(CC[C@@](C)([C@H]4CC[C@](O)(CC)[C@H](C)O4)O3)O2)[C@H](C)C[C@@H]1C` (stereo not given in full) stands -45.7% (active); under `CC(C)c1ncc(CO)n1Cc1c(Cl)cccc1Cl`, 98.7% (inactive); under `CC1CC(C(C)(C)C)C(=O)C(C(C)(C)C)C1` (stereo not given), 107% (inactive).
Under `COc1ccc(-c2conc2-c2ccccc2)cc1` stands 15.1% (inactive).
In the case of `C=C(C)C(C(=O)OCC)(C(=O)OCC)C(C)C`, the growth was 118% (inactive).
Under `CN(C)[C@@H]1C(=O)C(C(N)=O)=C(O)[C@@]2(O)C(=O)C3=C(O)c4c(O)cc(CN5CCc6ccccc6C5)c(Cl)c4C[C@H]3C[C@@H]12` stands -64.8% (active); under `COc1cccc(/C=C/C(=O)/C=C(/C=C/c2cccc(OC)c2OC)OB(F)F)c1OC`, 26.1% (inactive).
Under `CCOC(=O)C1=C(c2ccccc2)N=C2SC=C(c3cccc([N+](=O)[O-])c3)N2C1c1ccc(O)cc1` (stereo not given) stands 107% (inactive).
Turning to `O=C(Nc1nc(C(=O)N2CCN(C(c3ccccc3)c3ccccc3)CC2)cs1)c1ccc(NC2CCCCC2)c([N+](=O)[O-])c1`, the growth is 98.5% (inactive).
Under `CC(C)c1cccc(C#N)c1` stands 112% (inactive); under `Cc1ccc(S(=O)(=O)n2cc(C3C(Cl)C(=O)N3c3ccc(N4CCOCC4=O)cc3)c3ccccc32)cc1` (stereo not given), 22.1% (inactive); under `CC(=O)c1nc2ccccc2n1CCN1CCN(C)CC1`, 8.01% (active).
With `O=S(=O)(NCCNc1nccc(-c2c(-c3cccc(F)c3)nc3sccn23)n1)c1ccc(Cl)cc1` the figure was 95.9% (inactive); with `O=C(Nc1ccc(Br)cc1)Nc1cccc(Br)c1`, 5.54% (active).
With `O=C1c2cccnc2C(=O)c2c1c(C(=O)OCCc1ccccn1)c1ccccn21` the figure was -19.5% (active); with `C=C(C)[C@@H]1CC[C@]2(COCCCNCCCN)CC[C@]3(C)[C@H](CC[C@@H]4[C@@]5(C)CC[C@H](OCCCN)C(C)(C)[C@@H]5CC[C@]43C)[C@@H]12`, 48.2% (inactive).
On to `Cc1ccc(Cc2cnc(NC(=O)c3cc(C)oc3C)s2)cc1`, for which the growth is 79.1% (inactive).
In the case of `CC1CCCCN1CCCNC(=O)c1ccc2c(c1)sc1nc(-c3ccc(F)cc3)cn12` (stereo not given), the growth was 74.1% (inactive).
On to `C=CCc1c2c(c(OC)c3ccoc13)C(=O)/C(=C/c1ccccc1OC)O2`, for which the growth was 68.8% (inactive).
Consider `Cc1ccc(NS(=O)(=O)c2ccc3c(c2)C2OCCC2C(c2ccc(C(=O)C(C)C)cc2)N3)cc1C` (stereo not given), for which the growth was 20.4% (inactive).
Take `NC(=O)Nc1cc(-c2cccc(F)c2)sc1C(=O)N[C@H]1CCCNC1`: the growth was -29.9% (active).
On to `COc1cccc(-c2nc3sccn3c2-c2ccnc(NCCNS(=O)(=O)c3c(Cl)cccc3Cl)c2)c1`, for which the growth was 25.9% (inactive).
Under `OC(c1cc2ccc(C(F)(F)F)cc2c2cc(C(F)(F)F)ccc12)C1CCCCN1` (stereo not given) stands -72.8% (active); under `Cc1ccc(S(=O)(=O)CCCl)cc1`, 91.7% (inactive).
